p47phox inh: inhibitors of human p47phox binding | AID 1274 | 220,000 compounds, 0.53% hits | p47phox/p22phox peptide binding, fluorescence polarization, 2 h | inhibition, % at 24.7 µM | P14598;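 further: 0% = p47phox with labelled peptide and 100% = labelled peptide alone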
14-3-3 Bad inh: disrupts binding of bovine 14-3-3 zeta to phospho-Bad peptide. TR-FRET 14-3-3zeta/Dy647-pBad peptide displacement, 1 h. 220,000 compounds, 0.71% hits. AID 781. P63103. inhibition, % at 21.7 µM;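 active means inhibition above about 70%, limit read from the data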;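 further: 0% = full 14-3-3 plus peptide FRET controls and 100% = background without 14-3-3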
eIF4E 4G PPI: inhibitors of eIF4E and eIF4G interaction in translation initiation; TR-FRET eIF4E-eIF4GI(517-606) binding, 2 h; 220,000 compounds, 0.37% hits; P63073+Q04637; inhibition, % at 21.7 µM;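 further: 0% = full FRET control wells and 100% = background wells lacking eIF4GI fragment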
Mcl1-Bid inh: disrupts binding of human Mcl-1 to Bid peptide. 220,000 compounds, 0.97% hits. TR-FRET Mcl-1/Bid-Dy647 peptide binding, 1536-well. inhibition, % at 21.7 µM. AID 1021. Q07820;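 active means compounds that cut the binding signal by more than half at the single screening dose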;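 further: His-tagged Mcl-1 with europium anti-His antibody binding Bid BH3 peptide; 0% = Mcl-1 plus peptide wells and 100% = peptide-only wells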
Mcl1-Noxa inh: disrupts binding of human Mcl-1 to Noxa peptide; Q07820; TR-FRET Mcl-1/Noxa peptide binding, 2 h; inhibition, % at 21.7 µM; 220,000 compounds, 1.5% hits; AID 1022;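 active means compounds that cut the protein-peptide binding signal by more than 50% relative to plate controls in a single-dose test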;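 further: His-tagged Mcl-1 with rhodamine Noxa BH3 peptide and terbium anti-His antibody; 0% = Mcl-1 plus Noxa peptide wells and 100% = peptide-only wells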
Mcl-1 Bim block: disrupts Bim peptide binding to human Mcl-1; Q07820; Bead-based flow cytometry, Bim peptide-Mcl-1 binding; inhibition, % at 10 µM; 190,000 compounds, 0.1% hits; in the data active means inhibition above about 40%;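 further: 0% = no compound tracer wells and 100% = peptide blocker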
* marks the source's active call; other numbers are inactive results; nt = not tested or not shown. Shown are actives, neighbours in structure and some others; about 3.3% of the full set was active somewhere.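 How the source made its calls, unless noted: active means inhibition above about 30% (limit read from the data); inactive means the rest.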

SMILES	p47phox inh	14-3-3 Bad inh	eIF4E 4G PPI	Mcl1-Bid inh	Mcl1-Noxa inh	Mcl-1 Bim block
c1ccc2[nH]c(SCc3cn4cccnc4n3)nc2c1	-3	1	0	-10	11	-7
COc1cccc(N=c2oc3ccccc3cc2-c2nc3ccccc3[nH]2)c1	2	55	-47	56*	14	-2
COc1ccc2nc(/C(C#N)=C\c3ccc(Oc4ccc([N+](=O)[O-])cn4)cc3)[nH]c2c1	-44	33	5	58*	72*	2
C#Cc1ccc([C@H]2C=C(C(=O)N3CCOCC3)O[C@@H](OCC)[C@@H]2CCCO)cc1	nt	1	-2	-6	0	0
Nc1cc(N)cc(C(=O)OCC(=O)Nc2cc(S(=O)(=O)N3CCCCC3)ccc2Cl)c1	-9	-5	-4	-56	16	0
Cc1cc(C)c2nc(-c3ccccn3)cc(C(=O)Nc3ccc(S(=O)(=O)Nc4onc(C)c4C)cc3)c2c1	-16	15	22	-7	79*	4
Cc1cc(C)n2nc(SCC(=O)c3c(N)n(CC(C)C)c(=O)n(C)c3=O)nc2n1	-9	-16	2	-6	4	-2
N#C/C(=C1/CCCCCN1)c1nc2ccccc2s1	-44	-16	2	98*	3	-1
CNC(=S)Nc1sc2c(c1C(=O)OC)CCC2	4	-4	3	-114	75*	-2
Cc1ccc(-c2nnc(Cc3ccc(Cl)cc3)o2)cc1	-4	3	-1	-6	-21	40*
CCS(=O)(=O)c1ccc(S(=O)(=O)CC)s1	-12	13	6	70*	-7	0
N#C/C(=C\c1ccc(N2CCCC2)c([N+](=O)[O-])c1)c1nc2ccccc2[nH]1	8	19	-40	68*	36	-2
COc1cc(OC)cc(-c2cc3nc(C)c(CCC(=O)O)c(C)n3n2)c1	-10	66	-3	62*	33	0
Cc1cccc2c(C(=O)Nc3ccc(Br)cc3)cc(-c3ccccn3)nc12	-21	-9	-4	-30	0	-1
CCNC(=S)N=Nc1c(O)[nH]c2ccc([N+](=O)[O-])cc12	14	-13	2	-33	16	13
Cc1cc(NC(=O)CN2C(=O)NC(C)(c3ccc(Cl)cc3)C2=O)no1 (centres undefined)	-4	-16	3	-10	10	2
O=c1[nH][nH]c(C(F)(F)F)c1/C=N/N1CCOCC1	-4	-4	2	-19	3	1
O=C(CCNC(=O)OCc1ccccc1)NC1CCCCCC1	-16	1	3	1	-2	-4
CC1CCCCC1NC(=O)/C(C#N)=C/c1ccccc1F (centres undefined)	-11	-12	-3	-11	14	-1
Nc1ccccc1Oc1c(F)c(F)c(Oc2ccccc2N)c(F)c1F	-3	-1	3	-23	15	6
COC(=O)c1sccc1NC(=O)c1cc(C)on1	-10	2	8	63*	1	0
Cc1ccccc1NC(=O)CSc1nc(O)cc(=O)n1C	-105	-1	-2	-46	-8	nt
CSc1nc(=O)n2cc(C)ccc2n1	0	-15	2	-10	-5	0
CCn1c(COc2ccc(=O)n(-c3ccccc3)n2)nnc1SC	-7	-2	0	-6	13	-3
Cc1nc(SCC(=O)c2ccc(F)c(F)c2)[nH]c(=O)c1Oc1ccc(F)cc1	6	-7	1	7	8	nt
SMILES	p47phox inh	14-3-3 Bad inh	eIF4E 4G PPI	Mcl1-Bid inh	Mcl1-Noxa inh	Mcl-1 Bim block
C=C(C)C(=O)Nc1cccc(C2=NOC3(C2)C[C@@H](C(N)=O)N(C(=O)/C=C/C=C/C)C3)c1 (some centres undefined)	2	38	7	-55	97*	nt
Brc1cccc2sc(N3CCN(c4ccccc4)CC3)nc12	-16	87*	-4	-21	7	-1
CCn1ccnc1CN1CCN(CCC(C)C)C(CCO)C1 (centres undefined)	-2	-12	2	-25	-10	0
CCOC(=O)C1CCN(C(c2ccccn2)c2c(C)[nH]c3ccccc23)CC1 (centres undefined)	18	-8	1	4	59*	2
c1ccc(-n2cccc2CNC2CCCCC2)cc1	-1	70*	-4	-10	13	0
Cn1c(=O)c2ncn(CC(=O)Nc3cccc(-c4nc5ccccc5s4)c3)c2n(C)c1=O	-8	-16	-4	-40	64*	0
Fc1ccc(N/N=C/C=C/c2ccccc2)c(F)c1	11	-8	1	-36	9	-6
O=C(NC1CCS(=O)(=O)C1)c1cccnc1 (centres undefined)	-1	13	-6	-8	9	0
CC(C)OCCCNc1ncc2c(n1)CC(c1ccccc1)CC2=O (centres undefined)	-16	-15	1	-51	60*	2
COc1ccccc1/C=C(/NC(=O)c1ccc(Cl)cc1Cl)C(=O)O	-5	85*	-5	-33	4	-2
O=C(NC1CCCC1)c1c[nH]c2ccc(F)cc2c1=O	7	5	7	-11	-4	-1
O=C(CN1C(=O)S/C(=C\C=C\c2ccccc2)C1=O)Nc1ccccc1C(=O)O	-29	4	-3	25	14	nt
O=C(NC1=C(Nc2ccc(Cl)cc2)C(=O)c2ccccc2C1=O)c1ccccc1	12	9	13	-18	61*	-23
Fc1ccc(CO/N=C2\CCCc3nonc32)cc1	1	-1	2	-45	15	0
Cc1nc2ccccc2n2c(O)c(CC(=O)O)cc12	35*	-2	2	-29	17	-1
COc1ccc(Br)cc1C(=O)N/N=C/c1ccc([N+](=O)[O-])cc1	-5	15	6	5	17	-3
CC(=O)c1nnn(-c2ccc([N+](=O)[O-])cc2C)c1C	-7	-10	5	-23	-12	0
COC(=O)c1ccc(NC(=O)NC2CCCCC2)cc1	1	-9	-2	-11	22	0
CCc1nc2ccccc2n1CC1CC1(Cl)Cl (centres undefined)	-12	-3	-1	-5	9	4
COc1cccc(/C=N/NC(=O)COc2cccc3cccnc23)c1O	-3	-25	-2	-38	22	-1
COc1c(C)cc(C(=O)C2CCCN(Cc3ccc(Oc4ncccn4)cc3)C2)cc1C (centres undefined)	13	6	70*	-27	15	-5
COC(=O)c1ccc(Oc2coc3cc(OCc4ccc([N+](=O)[O-])cc4)ccc3c2=O)cc1	-10	-1	0	94*	55*	0
COc1cccc(CNC(=O)C2CCN(S(=O)(=O)N3CCCCC3)CC2)c1	4	-1	-8	92*	10	3
CCn1c(C)nc2cc(C(=O)N/N=C/c3cccc(OC)c3O)ccc21	16	-15	-7	-38	65*	2
CC(=O)N1N=C(c2ccco2)CC1c1cc2ccc(C)cc2nc1Cl (centres undefined)	-5	-7	0	-18	29	nt

Screening results: PubChem BioAssay, several laboratories
